# Assay: binders of probe aFSTL3 on microarray, primary screen, stem cell growth factor project, biochemical, small-molecule microarray, fluorescence 635/667 (AID 1064);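 also: measures binding of the biotinylated anti-FSTL3 antibody to printed compounds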
# Details: higher = more signal
row,Compound,composite z-score
1,O=C1C2C=CC(C(O)c3ccc([N+](=O)[O-])cc3)N(Nc3ccccc3)C2C(=O)N1c1ccccc1 (centres undefined),-0.228
2,CC(=O)NCCCC[C@@H]1NC(=O)[C@H]2C[C@@H](C(=O)NCCCCCC[N+](C)(C)C)[C@@H](c3ccc(O)cc3)N2C1=O,-0.383
3,CCCC[C@H]1OB(O)C[C@H]2C1=C(COC)C[C@H]1C(=O)C=CC(=O)[C@H]12,-0.54
4,C[C@@H](OCc1ccccc1)C1NC(=O)[C@@]23C(=O)N[C@@H](Cc4ccccc4)C2[C@H](C)[C@@]2(C)O[C@H]2C3/C=C/C/C=C\CNC(=O)[C@H](Cc2ccccc2)NC1=O (some centres undefined),-0.497
5,C=CCC(OC(C)=O)[C@@H]1[C@@H](N(Cc2ccc(-c3cccc(C(F)(F)F)c3)o2)C(=O)c2cccc3ccccc23)c2cc(OCCCO)ccc2N1C(=O)c1ccc2ccccc2c1 (some centres undefined),0.125
6,COCCn1c(C(=O)N2CCCC2)cc2c1C[C@H]1CN(C(=O)c3ccccc3)[C@@](Cc3ccccc3)(C(=O)OC)[C@@H]21,0.288
7,C=CC[C@@]12N=C(c3ccc(OCCCO)cc3)O[C@@H]1c1ccccc1N(Cc1ccccc1)C2=O,1.16
8,C[C@]1(C(=O)NCC(F)(F)F)c2ccccc2C(=O)N(Cc2ccc(OC(F)(F)F)cc2)[C@H]1c1ccc(CO)cc1,-0.303
9,O=C1N(CCS(=O)(=O)c2ccccc2)c2ccccc2[C@@H]2OC(c3ccc(OCCCO)cc3)=N[C@]12CCS(=O)(=O)c1ccccc1,0.359
10,CN(C)CCCC[C@@H]1NC(=O)[C@@H]2C[C@H](C(=O)NCCCCCCNC(=O)CS)[C@H](c3cccc(OCCO)c3)N2C1=O,0.0594
11,[N-]=[N+]=Nc1ccccc1[C@@H]1OC(c2ccc(OCCCO)cc2)=N[C@]1(Cc1ccccc1)C(N)=O,0.379
12,C=CC[C@]1(C(=O)N(C)C)COC(c2ccc(OCCCO)cc2)=N1,1.11
13,O=C1O[C@@H](c2ccccc2)[C@@H](c2ccccc2)N2[C@@H](c3ccc(O)cc3)[C@]3(C(=O)Nc4ccc(C#CC5=CCCCC5)cc43)[C@@H](C(=O)N3CCCCCCC3)[C@H]12,2.95
14,CCCCC(=C=CC[C@@H](O)c1cccc(OCCO)c1)C[C@@H](O)COCc1ccccc1,-0.407
15,[N-]=[N+]=NCc1ccccc1C[C@]1(C(=O)O)COC(c2ccc(OCCCO)cc2)=N1,0.895
16,COC(=O)[C@]1(CO)N=C(c2ccc(OCCCO)cc2)O[C@@H]1c1ccccc1CN=[N+]=[N-],-0.0858
17,COc1ccc(NN2C(C(O)c3cc(C(F)(F)F)cc(C(F)(F)F)c3)C=CC3C(=O)N(C4CCCCC4)C(=O)C32)cc1 (centres undefined),0.844
18,CN(C)CCCC[C@@H]1NC(=O)[C@H]2C[C@@H](C(=O)NCc3ccc(F)cc3)[C@@H](c3ccc(O)cc3)N2C1=O,0.0653
19,CCCC=C(CCC)[C@@H](NC(=O)c1ccccc1)c1ccc(C(=O)OC)cc1,0.0872
20,C=CCC(OC(C)=O)[C@@H]1[C@@H](N(Cc2cccc3ccccc23)C(=O)c2cccc3ccccc23)c2cc(OCCCO)ccc2N1C(=O)Cc1ccc2ccccc2c1 (some centres undefined),-0.101
21,C=C(COC)/C(=C/C[C@@H](OC(C)=O)c1ccccc1OCCO)c1cc(C(=O)OC)ccc1OC,0.0503
22,CO[C@H]1O[C@H](CO)[C@@H](OC(=O)Nc2ccc(C(F)(F)F)cc2)[C@H](OC(=O)Nc2ccccc2-c2ccccc2)[C@@H]1OC(=O)Nc1ccccc1-c1ccccc1,0.433
23,CCOC(=O)C[C@H]1[C@H](OC(=O)c2ccc(-c3ccccc3)cc2)[C@@H](NC(=O)CC(C)C)c2cc(OCCCO)ccc2N1C(=O)Cc1ccc(OC)cc1,0.0706
24,CCOC(=O)C[C@H]1[C@H](OC(=O)c2cc3ccccc3oc2=O)[C@@H](NC(=O)C2CCCCC2)c2cc(OCCCO)ccc2N1C(=O)Cc1ccc(OC)cc1,-0.0716
25,N#Cc1ccc(C(O)C2C=CC3C(=O)NC(=O)C3N2Nc2ccccn2)cc1 (centres undefined),-0.0872
26,O=C1C2C=CC(C(O)c3cccs3)N(Nc3ccccc3)C2C(=O)N1c1ccccc1 (centres undefined),0.629
27,COC(=O)[C@@]1(Cc2ccc(OC)cc2)[C@H]2c3cc(C(=O)N4CCCC4)n(CCc4ccc(OC)c(Br)c4)c3C[C@H]2CN1C(=O)c1ccccc1,1.02
28,CO[C@H]1O[C@H](CO)[C@@H](OC(=O)Nc2ccc(C(F)(F)F)cc2)[C@H](OC(=O)Nc2ccccc2-c2ccccc2)[C@H]1OC(=O)Nc1ccccc1-c1ccccc1,-0.288
29,CCOC(=O)C1=C(C(=O)OCC)N(S(=O)(=O)CC[Si](C)(C)C)[C@H](c2ccccc2)CC1,0.208

# From PubChem BioAssay
